Screens deposited in PubChem by The Scripps Research Institute Molecular Screening Center.
This is a sample that favours compounds with a hit; in the whole collection about 3.5% have one here.
GPR151 activ – activates the human receptor GPR151. Q8TDV0. PathHunter beta-arrestin GPR151 cells, luminescence. activation, % at 11.2 µM. 650,000 tested, 1% active. AID 1508602; in the data active = activation above about 4.9%;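 note: 0% = median of compound wells and 100% = cells with positive control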
MITF inh – blocks human microphthalmia-associated transcription factor | inhibition, % at 2.6 µM | 650,000 tested, 0.91% active | O75030 | AlphaScreen MITF homodimerization, bead proximity signal; in the data active = inhibition above about 50%;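 note: 0% = vehicle wells with protein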
TEAD-YAP inh – TEAD-YAP interaction inhibition; HEK-TIYL cells, TEAD-Gal4/YAP UAS-luciferase luminescence; 640,000 tested, 1.4% active; inhibition, % at 9.12 µM; in the data active = inhibition above about 32%;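 note: 0% = median of test compound wells and 100% = reference inhibitor wells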
FBW7 act – activators of human E3 ligase FBW7; AlphaScreen FBW7–phospho-cyclin E peptide binding, activator screen; normalized activity (activation), % at 26.1 µM; 650,000 tested, 0.13% active; AID 1259310; in the data active = normalized activity above about 1.9%;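 note: purified mutant Fbw7 with reduced substrate affinity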
GPR151 conf act – confirmation of human GPR151 activators | shares compounds with GPR151 activ | GPR151 PathHunter beta-arrestin cells, luminescence, 90 min; % of EA-reagent control over plate median | activation, % at 11.2 µM | 6,700 tested, under 10 active;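 active = mean percent activation across replicates above the confirmation screen cutoff of 4.91%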
GPR119 counter – activates human GPR119 in a GPR151 counter-screen; shares compounds with GPR151 activ; GPR119 PathHunter beta-arrestin cells, luminescence, 90 min; 0 = compound-well median, 100 = enzyme-acceptor control; activation, % at 11.2 µM; 6,700 tested, 0.3% active; AID 1508611;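 active = mean percent activation in the counterscreen above 29.09%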;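 note: counterscreen on off-target GPR119 to flag nonselective hits from the GPR151 activator screen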
Target sequence (Q8TDV5 whole entry, looked up): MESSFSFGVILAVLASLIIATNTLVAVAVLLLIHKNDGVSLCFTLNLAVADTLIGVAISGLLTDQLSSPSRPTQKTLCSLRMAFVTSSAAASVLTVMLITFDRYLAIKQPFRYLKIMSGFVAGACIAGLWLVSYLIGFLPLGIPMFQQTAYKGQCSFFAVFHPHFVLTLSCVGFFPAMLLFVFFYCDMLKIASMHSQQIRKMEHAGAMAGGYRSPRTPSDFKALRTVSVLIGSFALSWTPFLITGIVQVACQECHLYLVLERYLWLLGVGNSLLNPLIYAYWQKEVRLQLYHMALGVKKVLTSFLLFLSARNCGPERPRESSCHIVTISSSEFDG
Starred values were filed as active, the others as inactive; / = not tested or not shown; ! = not active in a repeat.

SMILES	GPR151 activ	MITF inh	TEAD-YAP inh	FBW7 act	GPR151 conf act	GPR119 counter
COCCN(C)C(=O)CN1Cc2cc(C)ccc2OC(c2ccsc2)C1 (stereo unspecified)	-0.5	16.2	0.9	0.0	/	/
CCCc1nc(C(C)(C)O)c(C(=O)OCc2oc(=O)oc2C)n1Cc1ccc(-c2ccccc2-c2nn[nH]n2)cc1	11.5*!	-9.4	-1.2	0.0	0.1	1.3
O=C(Nc1ccc(Br)cc1F)c1ccc(Cl)c([N+](=O)[O-])c1	-1.2	17.6	-12.4	0.2	/	/
COc1ccccc1OCCCN1C(=O)C(=O)c2cc(Br)cc(C)c21	14.4*	-3.7	12.6	-0.1	1.2	15.5
Clc1cc2c(c3ncccc13)OCN(Cc1ccco1)C2	-0.8	33.0	26.9	-0.3	/	/
CC(Nc1nc(CN(C)C2CCOCC2)nc2ccccc12)c1ccc(F)cc1 (stereo unspecified)	7.7*	1.8	2.7	0.1	0.8	8.2
COC(=O)c1ccc(C2N=C(c3ccc(Cl)cc3)CC(c3cccc(OC)c3O)N2)cc1 (stereo unspecified)	0.0	16.3	-39.6	0.0	/	/
C/C(O)=C(/C(=O)OC(C)(C)C)c1nc(/C(C(=O)OC(C)(C)C)=C(\C)O)nc(/C(C(=O)OC(C)(C)C)=C(\C)O)n1	-0.2	16.4	-9.9	0.2	/	/
CCCc1nnc(SCc2ccc(Cl)cc2)n1N	1.1	-4.3	-1.0	-0.1	/	/
Cn1c(=O)c2c(nc(-n3ccnc3)n2Cc2ccc([N+](=O)[O-])cc2)n(C)c1=O	5.0*	15.8	-1.3	0.3	0.8	22.0
O=C(CSc1ncccn1)NCc1cccc(C(F)(F)F)c1	5.8*	3.6	-26.4	0.5	-0.3	-8.9
CCOC(=O)C(=O)NC(Cc1ccccc1)c1ccccc1 (stereo unspecified)	0.9	12.6	1.9	-0.1	/	/
CCOc1cc(C2/C(=C(/O)c3ccc(Cl)cc3)C(=O)C(=O)N2CCO)ccc1O (stereo unspecified)	-0.2	2.2	5.4	-0.1	/	/
Cn1c(N/N=C\c2cccs2)cc(=O)n(C)c1=O	6.6*	7.2	-0.2	-0.1	0.0	-0.7
CC1(C)CC(=O)C2=C(C1)N(c1ccccc1)C(=O)CC2c1ccccc1 (stereo unspecified)	6.8*	13.2	1.9	0.0	-0.2	-7.3
CC1=C(C(=O)NC(C)C)C2(CCCCC2)OC1=O	7.3*	-6.5	-3.9	-0.1	1.1	-7.2
CC1CN(C(=O)c2cnc3sc4ccccc4n3c2=O)CC(C)O1 (stereo unspecified)	-0.7	2.3	-4.2	0.0	/	/
COc1ccccc1-n1nc(C(=O)Nc2ccc(Cl)cn2)c2ccccc2c1=O	7.6*	12.5	4.6	0.4	0.3	3.7
Cc1n[nH]c(C)c1CCC(=O)N/N=C/C=C/c1ccccc1	6.5*	10.9	6.2	-0.1	0.0	-9.7
Cc1cc(C)n(CC(C)N2CCC(n3nccc3NC(=O)CCCc3ccccc3)CC2)n1 (stereo unspecified)	7.2*	10.8	1.4	0.0	0.8	-15.3
C=CCNC(=S)NNC(=O)c1ccccc1OCCC	-1.0	-13.1	1.9	0.3	/	/
COc1cccc(N(CC(=O)N2CCN(c3ccccc3)CC2)S(C)(=O)=O)c1	-0.3	11.9	6.6	0.1	/	/
Cc1ccccc1C1(CC(=O)N(C)C2CCOC2)CC(=O)N(Cc2ccncc2)C1=O (stereo unspecified)	-0.5	11.5	9.1	0.0	/	/
COC(=O)c1ccc(-c2ccc3c(c2)COC2(CCN(C(C)=O)CC2)O3)cc1	0.2	2.0	-6.7	0.1	/	/
O=S(=O)(c1cccc2cnccc12)N1CCCNCC1	9.3*!	0.3	13.6	-0.2	0.6	-2.3
SMILES	GPR151 activ	MITF inh	TEAD-YAP inh	FBW7 act	GPR151 conf act	GPR119 counter
Oc1ccccc1-c1cn2cc(Cl)ccc2n1	-1.9	9.4	-41.1	-0.5	/	/
O=[N+]([O-])c1ccc(CNC2CCCC2)cc1	0.0	12.2	-10.8	-0.2	/	/
O=C(NCc1ccccc1)c1cnc2cc(-c3cn[nH]c3)ccn12	6.2*	1.0	-10.1	-0.1	-0.1	12.4
O=C(CCCn1c(=S)[nH]c2ccsc2c1=O)NCc1cccc(Cl)c1	1.2	1.0	-0.7	0.0	/	/
COc1ccccc1N1CC(C(=O)Nc2nnc(SC3CCCC3)s2)CC1=O (stereo unspecified)	6.2*	3.4	10.9	0.4	1.1	1.2
CCc1nn(C(CC)C(=O)NC2CCCC2)c(=O)c2cc3occc3n12 (stereo unspecified)	-0.5	-31.8	8.0	-0.1	/	/
NC(=O)c1cc2ccccc2cc1Nc1ccnc(Nc2ccc(N3CCOCC3)cc2)c1	6.5*	34.2	83.5*	-0.2	-0.1	0.5
COc1ccc(-c2ncc(C(=O)NCc3cccc(C(F)(F)F)c3)s2)cc1	-2.6	-0.1	-1.6	0.1	/	/
